The whole screen tested about 1,400 compounds, of which about 140 (10%) were called active.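 Rule for the calls: active = Half-maximal inhibitory dose from the fit at or below ten times the top valid tested dose; inconclusive = Invalid fit, or flat curve showing 30 to 70% inhibition; inactive = the rest.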 A selection follows. Potency and affinity values are given separately.
target: Lysine-specific demethylase 4C (Homo sapiens) (UniProt Q9H3R0); assay: GASC-1 (JMJD2C) histone demethylase inhibitors, dose response, biochemical, DELFIA europium, cherry-picked samples (AID 488835); settings: GST-JMJD2C(1-420), H3K9me3 demethylation; series mostly up to 6 µM; activity change, negative = inhibition: at the top concentration;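 note: signal is the H3K9me2 demethylation product detected by a dimethyl-specific antibody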
Sequence (Q9H3R0 1-420 limits assumed): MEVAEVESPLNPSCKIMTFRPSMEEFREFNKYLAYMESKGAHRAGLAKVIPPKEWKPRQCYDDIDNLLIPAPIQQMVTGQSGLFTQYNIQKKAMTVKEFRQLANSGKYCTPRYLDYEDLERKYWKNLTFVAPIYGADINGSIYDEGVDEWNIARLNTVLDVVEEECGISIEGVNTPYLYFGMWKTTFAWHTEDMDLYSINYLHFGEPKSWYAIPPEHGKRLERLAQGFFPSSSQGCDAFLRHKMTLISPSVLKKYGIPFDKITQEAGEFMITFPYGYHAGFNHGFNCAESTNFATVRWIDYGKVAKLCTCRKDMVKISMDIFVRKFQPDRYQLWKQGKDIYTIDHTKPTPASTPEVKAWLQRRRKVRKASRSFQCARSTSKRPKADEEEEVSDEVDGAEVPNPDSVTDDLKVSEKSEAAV

Activity change, negative = inhibition, inactive:
C=CCn1c(O)c(N=Nc2ccccc2C)c2ccccc21 -0.66%
C=CCn1c(-c2cccc3ccccc23)n[nH]c1=S -0.0654%
c1ccn2c(SCc3cn4ccsc4n3)nnc2c1 4.63%
CCOc1cccc(C2C(C(=O)c3ccco3)=C(O)C(=O)N2Cc2ccncc2)c1 (configuration not stated) -1.49%
CCC(C)(C)NC(=O)C(c1cccn1C)N(Cc1ccc(OC)cc1)C(=O)Cn1nnc2ccccc21 (configuration not stated) 1.52%
O=C(Oc1cccc(NC(=O)c2ccco2)c1)c1cccc(S(=O)(=O)N2CCCC2)c1 0.126%
Cc1cc(-n2c(SCC(=O)NCc3cccs3)nc3n[nH]c(C)c3c2=N)ccc1Cl 4.17%
O=c1[nH]c(S)nc2sc3c(c12)CCCC3 -1.73%
CCOC(=O)C1=C(C)NC2=C(C(=O)CCC2)C1c1coc2ccccc2c1=O (configuration not stated) 2%
COc1ccc(CCNC(=O)c2ccccc2Cl)cc1OC 3.52%
CCOc1cc(CN2CCN(CCc3ccccc3)C(CCO)C2)ccc1OC (configuration not stated) 4.52%
CCc1ccc(NC(=O)N(CCN2CCOCC2)C2CCN(C(C)=O)CC2)cc1 3.77%
Cc1nnc(SCc2nnc(-c3ccccc3)o2)n(N)c1=O -1.28%
COc1ccc(NC(NC(=O)c2cccnc2)C(Cl)(Cl)Cl)cc1 (configuration not stated) 0.574%
CCCC(=O)Nc1nn(C)c2nc3c(C)cccc3cc12 -4.26%
O=C(COc1ccc(NC(=O)c2ccccc2)cc1)c1ccccc1 2.44%
C[C@@H]1CC[C@]2(C(=O)O[C@@H]3O[C@H](CO)[C@@H](O)[C@H](O)[C@H]3O)CC[C@]3(C)C(=CCC4[C@@]5(C)C[C@@H](O)[C@H](O)[C@@](C)(C(=O)O[C@@H]6[C@H](O)C[C@@]7(C)C(CC[C@]8(C)C7CC=C7[C@H]9[C@](C(=O)O[C@@H]%10O[C@H](CO)[C@@H](O)[C@H](O)[C@H]%10O)(CC[C@@H](C)[C@@]9(C)O)CC[C@]78C)[C@@]6(CO)C(=O)O)C5CC[C@]43C)[C@@H]2[C@]1(C)O (some centres not stated) 8%
Cc1cccc(C(=O)NCC(c2ccco2)N2CCc3ccccc32)c1 (configuration not stated) 4.14%
COc1ccc(Nc2ncnc3sc(-c4ccccc4)cc23)cc1OC 0.937%
COc1ccccc1Cc1nnc(NC(=O)C2CCN(C(=O)c3ccco3)CC2)s1 3.52%
CCN(C[C@H]1N[C@@](C)(C(=O)OC)[C@H]2C(=O)N(C)C(=O)[C@@H]12)C(=O)Nc1ccc(C)cc1 0.134%
CCCCN(CC)S(=O)(=O)c1ccc(C(=O)Nc2nnc(COC)o2)cc1 3.36%
O=C(NCc1cccc(Cl)c1)c1ccc2c(c1)OCO2 2.71%
Cc1cc(C)nc(NC(N)=NC(C)c2ccccc2)n1 (configuration not stated) -7.76%
CCn1c(O)c(N=NC2=NC(=O)CS2)c2ccccc21 0.856%
O=C(CCSCc1ccccc1F)NCCc1ccccc1 9.82%
Cc1noc(C)c1S(=O)(=O)N(C)C[C@H]1Oc2c(NC(=O)Nc3ccc(C(F)(F)F)cc3)cccc2C(=O)N([C@H](C)CO)C[C@@H]1C -5.65%
Cc1ccc(C(=O)N2CCN(c3ccc(Cl)cc3)CC2)cc1 1.79%
COc1cccc(NC(=O)CCN2C(=O)C3CC=CCC3C2=O)c1 (configuration not stated) -8.52%
NC(=O)Cn1nc([N+](=O)[O-])nc1Oc1ccccc1F -7.81%
S=C(NCc1ccco1)Nc1cccc(Cl)c1 -6.24%
O=C(NCc1ccccc1)c1ccc2c(c1)OCCO2 1.89%
Cc1noc(C)c1NC(=O)Nc1cccc2c1O[C@H](CN(C)C(=O)Nc1ccc3c(c1)OCO3)[C@@H](C)CN([C@H](C)CO)C2=O 12.1%
Cc1[nH]n(-c2ccccc2)c(=O)c1N=Nc1nccs1 -6.11%
CCOC(=O)N1CCc2c(sc3nc4n(c(=O)c23)N=C(C)CS4)C1 -0.154%
COc1ccc(CN(Cc2nc3ccccc3c(=O)[nH]2)C(=O)NC2CCCCC2)cc1 -0.777%
NC(=O)C1CCN(C(=O)c2ccc(Oc3cc(Cl)cc(Cl)c3)o2)CC1 -2.91%
COc1ccccc1-n1cnnc1SCC(=O)Nc1ncc(Cl)cc1Cl -7.89% [at 1.6 µM]
COc1ccccc1NC(=O)COC(=O)/C=C/c1cccs1 6.16%
O=[N+]([O-])c1cc(Cl)ccc1Nc1ccccc1 2.42%
O=C(COC(=O)c1ccc(O)cc1)Nc1ccc(Cl)cc1 0.856%
COc1ccccc1NC(=O)c1cccs1 -1.1% [at 1.6 µM]
CC(=O)Nc1ccc(NC(=O)C2CCN(C(=O)c3cccs3)CC2)cc1 -11.3%
O=C(NCC1CCCO1)C(c1ccc(F)cc1)N(CCCN1CCOCC1)C(=O)c1ccc(-c2ccccc2)[nH]1 (configuration not stated) 10.5%
COCCn1c(C(C)C)nc2sc3ccccc3c(=O)c2c1=O 5.81%
COC(=O)CNS(=O)(=O)c1ccc(C)cc1 2.24%
COC(=O)[C@]1(C)N[C@H](CN(C)C(=O)Nc2ccc(C)cc2)[C@@H]2C(=O)N(Cc3ccccc3)C(=O)[C@@H]21 3.23%
